Results from PubChem BioAssay AID720708 (National Center for Advancing Translational Sciences (NCATS), 2013).
About 660 (0.18%) of roughly 360,000 compounds were called active. Entries that show only a call come without a potency. Not shown: some 2% with an inconclusive outcome. The call rests on the fitted dose curve; in most records, active means well fitted inhibition curve with a large enough effect; inconclusive means small, poorly fitted or top-dose-only effect; inactive means no such curve, though single readings can be large or run the other way. The sample as a whole holds a higher share of actives than the screen did.

Biological target: Rap guanine nucleotide exchange factor 4 (Homo sapiens) (UniProt Q8WZA2)
Assay: qHTS for Antagonist of cAMP-regulated guanine nucleotide exchange factor 2 (EPAC2): primary screen; further: nearly all actives have a fitted effect of over 45% in size
Conditions: EPAC2 GEF exchange of Rap1B-BODIPY-GDP, fluorescence; series mostly up to 114 µM
Potency means the concentration at half of the fitted maximal effect.

Chain of Rap guanine nucleotide exchange factor 4 (Homo sapiens) (Q8WZA2 whole entry, looked up): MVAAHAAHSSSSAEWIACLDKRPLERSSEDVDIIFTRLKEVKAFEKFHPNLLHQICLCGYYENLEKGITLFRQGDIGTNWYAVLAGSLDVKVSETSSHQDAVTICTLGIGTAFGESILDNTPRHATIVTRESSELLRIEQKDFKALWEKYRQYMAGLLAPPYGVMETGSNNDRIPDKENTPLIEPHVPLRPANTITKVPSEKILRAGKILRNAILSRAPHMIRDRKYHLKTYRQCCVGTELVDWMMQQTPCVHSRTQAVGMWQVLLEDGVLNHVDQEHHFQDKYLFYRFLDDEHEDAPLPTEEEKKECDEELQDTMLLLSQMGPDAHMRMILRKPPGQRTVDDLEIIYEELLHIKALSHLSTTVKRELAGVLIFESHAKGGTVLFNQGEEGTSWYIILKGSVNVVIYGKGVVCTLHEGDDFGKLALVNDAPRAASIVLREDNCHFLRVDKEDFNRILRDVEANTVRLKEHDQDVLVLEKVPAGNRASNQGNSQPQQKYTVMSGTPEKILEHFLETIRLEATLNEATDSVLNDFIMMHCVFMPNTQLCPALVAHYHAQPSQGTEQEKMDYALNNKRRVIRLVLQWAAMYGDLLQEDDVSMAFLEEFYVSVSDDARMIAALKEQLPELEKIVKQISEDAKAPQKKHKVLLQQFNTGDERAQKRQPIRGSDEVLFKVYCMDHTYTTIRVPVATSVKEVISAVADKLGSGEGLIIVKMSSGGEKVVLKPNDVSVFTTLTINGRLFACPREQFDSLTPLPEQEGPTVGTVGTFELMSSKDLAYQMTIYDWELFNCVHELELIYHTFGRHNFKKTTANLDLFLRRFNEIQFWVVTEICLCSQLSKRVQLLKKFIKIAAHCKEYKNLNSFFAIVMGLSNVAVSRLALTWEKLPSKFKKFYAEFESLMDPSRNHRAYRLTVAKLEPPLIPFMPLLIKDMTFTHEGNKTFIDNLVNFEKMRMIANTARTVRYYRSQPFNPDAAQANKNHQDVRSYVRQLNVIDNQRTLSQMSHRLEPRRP

SMILES	Potency
O=C(O)c1ccc(/C=C2\SC(=S)N(NC(=O)c3ccc(Br)cc3)C2=O)cc1	inactive
CC(=O)Nc1ccc(SC[C@H](Cc2ccccc2)N2CC[C@@H](C)CCC2=O)cc1	inactive
COc1ccc(NC(=O)CNC(=O)Cn2ccc3ccccc3c2=O)c(OC)c1	inactive
N#C[C@]1(S(=O)(=O)c2ccccc2)C[C@@H]2ON=C(c3cccc(Br)c3)[C@@H]2C1	inactive
C[N+](C)(C)CCNC(=O)c1cc[n+](Cc2ccccc2)c(/C=N/O)c1	inactive
CN(C(=O)CSc1nnc(N)s1)c1c(N)n(Cc2ccccc2)c(=O)[nH]c1=O	inactive
CC1CCCC(NC(=O)CN2CCN(Cc3ccc(Cl)cc3)C2=O)C1C (centres undefined)	inactive
O=C(Cn1cc(C(=O)C2CC2)c2ccccc21)Nc1ccccc1Cl	inactive
COc1ccc(NC(=O)C2(C)Cc3c(-c4ccc(C(N)=O)cc4)ccnc3O2)cc1 (centres undefined)	inactive
CNC(=O)c1csc(Cc2c(Cl)sc3ccc(Cl)cc23)n1	8.91 µM (active)
C#CCOCCOCCOCCNc1nc(N2CCN(C(=O)[C@H](CCCCN)n3cc([C@@H](N)C(C)CC)nn3)CC2)nc(N2CCN(C(=O)[C@H](Cc3ccc(O)cc3)n3cc([C@@H](N)C(C)CC)nn3)CC2)n1 (some centres undefined)	inactive
CCOC(=O)[C@]12CCCC=C1N(CCC1=CCCCC1)C(=O)[C@H](CC(=O)N1CCN(C(=O)c3ccco3)CC1)C2	inactive
COc1ccc(NC(=O)C(C)N2c3cccc4cccc(c34)S2(=O)=O)c(OC)c1 (centres undefined)	inactive
Brc1ccc2c(c1)[C@H]1OCC[C@H]1[C@@H](c1cccs1)N2	inactive
CCCCOCCCNC(=O)C[C@@H]1C[C@@]2(C(=O)OCC)CCCC=C2N(CCC2=CCCCC2)C1=O	inactive
COc1ccc(/C=C2\SC(=N)N(c3ccc(F)cc3)C2=O)cc1	inactive
C#CCOCCOCCOCCNc1nc(N2CCN(C(=O)[C@H](CO)n3cc([C@@H](N)C(C)C)nn3)CC2)nc(N2CCN(C(=O)[C@H](CCC(=O)O)n3cc([C@@H](N)[C@H](C)CC)nn3)CC2)n1	inactive
CCOC(=O)[C@]12CCCC=C1N(Cc1ccc(Cl)cc1Cl)C(=O)[C@H](CC(=O)N1CCCCC1)C2	inactive
COCOCCn1cc(CN2CCS(=O)(=O)N(Cc3ccc(-c4ccccc4)cc3)C(CC(C)C)C2=O)nn1 (centres undefined)	10 µM (active)
Cc1cc(C(=O)CC#N)c(C)n1-c1c(C)n(C)n(-c2ccccc2)c1=O	inactive
Cc1ncc(CO)c(/C=N/NC(=O)c2cccc(S(=O)(=O)N3CCCC3)c2)c1O	inactive
CCCCCNC(=O)C(c1ccc(OC)cc1)n1c(=O)c(-c2ccccc2)nc2ccccc21 (centres undefined)	inactive

SMILES	Potency
COCCn1nnnc1CN1CCC(NC(=O)Nc2cccc(OC)c2)CC1	inactive
O=C(COC(=O)c1cccc(Cl)c1Cl)NC1CCCCCC1	inactive
CCC1CCCCN1CCNS(=O)(=O)c1ccc2c(c1)CCN2C(C)=O (centres undefined)	inactive
CCCCn1nc(C(=O)OCC(=O)Nc2sccc2C(N)=O)c2ccccc2c1=O	inactive
COC(=O)C[C@@H]1C=C[C@@H](NS(=O)(=O)c2cccc(OC)c2)[C@@H](CO)O1	inactive
CC1(C(=O)NCc2ccccc2)CSCC(=O)N1CCCn1ccnc1 (centres undefined)	inactive
O=c1[nH]c(SCc2cccc(F)c2)nc2ccccc12	inactive
S=C(Nc1ccc2c(c1)OCO2)N1CCCC1	inactive
O=[N+]([O-])c1ccccc1Nc1ccc(O)cc1	inactive
CCc1ccc(Oc2nc([N+](=O)[O-])nn2C)cc1	inactive
COc1ccc(CN2C(=O)C(CC(=O)NCCCCc3ccccc3)CC(C(=O)N3CCOCC3)=C2C)cc1 (centres undefined)	inactive
Cc1cc(NC(=O)CN2CCC(O)(c3cccc(F)c3)CC2)no1	inactive
O=C(COc1nc2ccccc2nc1N1CCOCC1)NCC(F)(F)F	inactive
COc1ccc(-c2c(C(C)=O)c(C)nc3sc4c(=O)n(-c5ccc(C)cc5)nnc4c23)cc1	inactive
CCC(CC)C(C(=O)NC1CCCC1)N1CCN(c2cc(C)nc3ccccc23)CC1 (centres undefined)	inactive
COC(=O)[C@]12CCCCC=C1N(Cc1ccccc1)C(=O)[C@H](CC(=O)NCc1ccc(C)o1)C2	inactive
COc1ccc(C(O)C(O)(C(=O)OC(C)C)c2ccc(C)cc2)cc1 (centres undefined)	inactive
COCOCCn1cc(CN2CCS(=O)(=O)N(Cc3ccc(-c4cccc(N(C)C)c4)cc3)C(CC(C)C)C2=O)nn1 (centres undefined)	inactive
COc1cc(OC)cc(C(=O)Nc2nnc(SCC(=O)NCC3CCCO3)s2)c1 (centres undefined)	inactive
O=C1Nc2ccccc2-n2nnnc2C1N1CCN(c2cccc(C(F)(F)F)n2)CC1 (centres undefined)	inactive
CC(=O)CSc1nc(CCc2ccccc2)c(C#N)c(=O)[nH]1	inactive
CC(C)Nc1ccc(-n2nc3ccccc3[n+]2[O-])cc1	inactive
